Each structure is given as a SMILES string. The whole screen tested about 370,000 compounds, of which about 760 (0.21%) were called active. The list comes from a sample in which actives are over-represented; it also holds similar structures and randomly drawn compounds. A number with no mark means an inactive call.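 Rule for the calls: active = inhibition above a per-campaign cutoff: mean of compounds within control limits plus 3 SD (cut at about 15% in these data); inactive = the rest.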

In general, inhibition refers to the change of the read-out against control, counted positive when it falls.

Chain of Fibrinogen beta chain (Homo sapiens) (P02675 whole entry, looked up): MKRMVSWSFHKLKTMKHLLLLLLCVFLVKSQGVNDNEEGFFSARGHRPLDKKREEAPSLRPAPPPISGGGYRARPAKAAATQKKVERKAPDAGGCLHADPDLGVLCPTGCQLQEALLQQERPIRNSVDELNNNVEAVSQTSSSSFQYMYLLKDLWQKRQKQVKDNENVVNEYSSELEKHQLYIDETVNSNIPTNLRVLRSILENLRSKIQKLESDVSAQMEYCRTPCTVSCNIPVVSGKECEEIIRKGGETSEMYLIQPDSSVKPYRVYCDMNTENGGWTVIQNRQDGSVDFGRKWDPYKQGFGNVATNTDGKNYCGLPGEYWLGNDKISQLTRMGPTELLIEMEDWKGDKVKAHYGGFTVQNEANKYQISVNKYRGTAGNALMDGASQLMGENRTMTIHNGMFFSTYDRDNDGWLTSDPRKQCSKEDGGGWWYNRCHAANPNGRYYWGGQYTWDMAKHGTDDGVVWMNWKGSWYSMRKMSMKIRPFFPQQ

This assay concerns the target Fibrinogen beta chain (Homo sapiens) (UniProt P02675). Put plainly: small molecules displacing Tn6 from DD(E) complex – biochemical, fluorescence polarization, human fibrin, Tn6 probe, primary screen (AID 720509).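 Note: 0% = median of all compound wells on the plate and 100% = blocking peptide control.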 Conditions: Fibrin DD(E) TRITC-Tn6 fluorescence polarization displacement; at 8.3 µM; active compounds read high.
As to `CCOC(=O)N1CCN(Cc2nc3cc(NC(=O)CC)ccc3n2CC)CC1`, the inhibition is -8.37%. Consider `O=C(CN1CCc2ccccc2C1)Nc1cccc(S(=O)(=O)N2CCOCC2)c1`, for which the inhibition was 4.91%. In the case of `Cc1ccc(-c2nn(-c3ccccc3)cc2/C=C/C(=O)Nc2cccc(S(N)(=O)=O)c2)cc1`, the inhibition was 52% (active). On to `CCc1cccc(CC)c1NC(=O)COc1ccccc1C(=O)c1cc(C#N)c(=O)n(C2CCCCC2)c1`, for which the inhibition is -4.12%. Regarding `NS(=O)(=O)c1ccc(NC(=O)/C=C/c2ccccc2Cl)cc1`, the inhibition was -10.6%. For `O=C(Nc1ccc2cn[nH]c2c1)c1ccc(S(=O)(=O)N2CCOCC2)cc1`, the inhibition is 3.58%.

On to `Cc1oc2nc(SCC(=O)Nc3ccc(S(N)(=O)=O)cc3)nc(NC(=O)c3ccccc3)c2c1C`, for which the inhibition is 24.4% (active). On to `CCN(CC)P(=O)(C(NC(=O)OC)C(F)(F)C(F)(F)C(F)(F)C(F)F)N(CC)CC` (configuration not stated), for which the inhibition is 0.37%.

On to `Cc1c(C(=O)N(C)CCc2cnn(C)c2)oc2c(F)cccc12`, for which the inhibition is 3.62%. Turning to `CCCN(CC(=O)Nc1ccc(OC)c(OC)c1)CC(=O)Nc1ccc(F)c(F)c1F`, the inhibition is 7.52%. As to `Cc1nnsc1S(=O)(=O)Cc1ccccc1Cl`, the inhibition is 16.3% (active). Turning to `COc1ccc(CNc2c(CO)cnc3c2cnn3C)cc1`, the inhibition is -2.59%. `COc1ccccc1N(CCOc1ccccc1)S(=O)(=O)c1ccccc1`: the inhibition is 5.19%. Take `S=c1[nH]cc(-c2ccc(Cl)cc2)n1-c1ccccc1`: the inhibition is 1.55%. For `COc1ccc(NS(=O)(=O)c2cc3c(cc2C)N(C(C)=O)CCO3)cc1`, the inhibition is -0.74%. For `Cc1ccc2c(c1)N(CC(=O)NCCCN1CCCCC1)C(=O)c1cccnc1O2`, the inhibition was -7.1%. On to `CC(C)(C)c1cc(=O)n2c(nc3ccccc32)[nH]1`, for which the inhibition is -1.54%.

With `CCCCNC(=O)c1ccccc1NC(=O)c1ccccc1N(C)S(C)(=O)=O`, the inhibition was 2.47%. With `CCN(CC)CCCC(C)n1c2nc(=O)[nH]c(=O)c-2nc2cc(Cl)ccc21` (configuration not stated), the inhibition was 0.53%. In the case of `C=C1CCC(N(O)c2cc(C)on2)C(=C)CCC2C1CC2(C)C` (configuration not stated), the inhibition is -5.24%. Turning to `Cc1ccc(Nc2nc(CSc3nnc(-c4ccncc4)n3-c3ccccc3C)cs2)cc1`, the inhibition is -3.59%. As to `NS(=O)(=O)c1ccc(CNC(=O)c2ccc(Cl)cc2[N+](=O)[O-])cc1`, the inhibition was 9.9%. For `CCc1nc2c(OCc3ccc(C(F)(F)F)cc3)cccn2c1N(C)C(=O)CC(C)C` the value was 3.22%; for `COC(=O)c1cc(NC(=O)c2cc(C(C)(C)C)nn2Cc2cccc(C)c2)ccc1N1CCOCC1`, 4.88%; for `COc1ccccc1C(=O)COC(=O)CSCC(=O)Nc1cc(C)on1`, 0.48%.

Regarding `Cc1ccc(C(=O)Cc2nnc(C)s2)cc1`, the inhibition was -0.99%. For `CN(Cc1ccccc1)C(=O)CCC1CCN(C(=O)c2ccco2)CC1`, the inhibition was -1.06%. For `Cc1cc(NC(=O)CCC(=O)N(Cc2ccccc2)C(C(=O)NC2CCCC2)c2ccc(C)o2)no1` (configuration not stated), the inhibition is -2.98%. As to `CN1c2ccc(C=O)c3c(C=O)ccc(c23)N(C)C1(C)C`, the inhibition was 29.5% (active).

As for `COC(=O)C(=Nc1ccccc1)/C(C(=O)C(=O)N(C)c1ccccc1)=C(\O)c1ccc(Cl)cc1`, the inhibition was -4.47%. On to `Nc1nc(SCC(=O)NNc2c(Cl)cc(Cl)cc2Cl)n[nH]1`, for which the inhibition was 8.94%. On to `OCCC1CN(Cc2ccc3nsnc3c2)CCN1C1CCCCC1` (configuration not stated), for which the inhibition is -12.1%. On to `COc1cc(NC(=O)c2ccc(CNc3c(N4CCCC4)c(=O)c3=O)cc2)cc(OC)c1OC`, for which the inhibition is 17.7% (active). For the compound `CCOCC(=O)NCc1ccc2c(c1)cc(C)n2C`, the inhibition is 22.7% (active). As for `O=c1cc(Cn2nnc(-c3ccc(Cl)cc3)n2)nc2sccn12`, the inhibition is 16.1% (active). For `CCOc1cccc(-c2nnc(SCC(=O)NC3CC3)n2C)c1` the value was 6.34%; for `COc1ccc(Cc2nc3ccc(C(=O)N4CCC(N(C)C)C4)cc3o2)cc1` (configuration not stated), 2.22%. For `Cc1ccc(NC(=O)Cn2sc3ccccc3c2=O)cc1` the value was 1.72%. In the case of `COc1ccc2c(c1)CC[C@@H]1[C@@H]2CC[C@]2(C)C(=O)CC[C@@H]12`, the inhibition was 5.66%. As for `COC(=O)c1cc(=O)n(-c2c(Cl)cc(C(F)(F)F)cc2Cl)[nH]1`, the inhibition is 0.92%. For the compound `COc1cc2c(cc1OC)C(C(=O)Nc1cc(C)c(OC)c(C)c1)CC(=O)N2` (configuration not stated), the inhibition is 10.8%.

As to `Cc1cc(C)c2nc(NC(=O)C3CCCO3)sc2c1` (configuration not stated), the inhibition was 15.3% (active). Turning to `Cc1ccc(CNC(=O)COc2ccc3c(c2)CCC3)cc1`, the inhibition is -1.34%.

With `CC(=O)c1ccc(OCCCC(=O)Nc2ccc(C)c(S(=O)(=O)N3CCOCC3)c2)cc1`, the inhibition was 6.11%. `O=C(CCl)NNc1cccc(Cl)n1`: the inhibition was 30.8% (active). The same measure for `Cc1nc(-c2ccc(F)cc2)c(CC(=O)N2CCN(S(=O)(=O)c3ccc(F)cc3)CC2)s1`: -5.03%; for `COc1cc(NC(=S)NNC(=O)CC(C)C)c(OC)cc1Cl`: 9.57%; for `O=C(c1ccc(F)cc1)c1cn(Cc2ccc(F)cc2)c2cc3c(cc2c1=O)OCCO3`: -1.55%. Take `COc1ccc([C@H]2OC(=O)C[C@H]2C(=O)N2CCN(c3ccccc3F)CC2)cc1OC`: the inhibition was -0.84%.

In the case of `COc1c(C)cc(C(O)c2ncc(-c3cccc(C(F)(F)F)c3)[nH]2)cc1C` (configuration not stated), the inhibition is 8.36%.

`C/C(N)=C(/C#N)C(=O)COC(=O)CNS(=O)(=O)c1ccc(C)cc1`: the inhibition is 4.06%.

Take `Cc1cc2ccccc2n1CCNC(=O)COc1ccc2ccccc2c1`: the inhibition is 52.5% (active). As for `COc1ccc(NC(=O)c2cc([N+](=O)[O-])ccc2NC(=O)CNC2CCCCC2C)c(OC)c1` (configuration not stated), the inhibition was -3.72%.

In the case of `O=C(NC1CCc2ccccc21)C12CN(Cc3ccccc3)CC1C(c1cccc([N+](=O)[O-])c1)=NO2` (configuration not stated), the inhibition was 1.76%. Regarding `Cc1ccc(CNC(=O)Cc2cn(C)c3ccccc23)cc1`, the inhibition was -3.12%. On to `COc1ccc(S(=O)(=O)NC2(C(F)(F)F)N=C3SCCN3C2=O)cc1` (configuration not stated), for which the inhibition was 3.58%. As for `CSc1ccccc1OCc1cc(C(=O)N2C[C@H]3CC[C@H]2C3)no1`, the inhibition is 8.52%.

The values are drawn from PubChem BioAssay AID720509 (The Scripps Research Institute Molecular Screening Center, 2013).
